Data reported in PubChem BioAssay (NCATS).
Inconclusive results are not listed. A number with no mark means an inactive call. The call rests on the fitted dose curve; in most records, active means well fitted curve in either direction with a large enough effect (not every such curve was filed as active); inconclusive means small, poorly fitted or top-dose-only effect, or another doubt; inactive means flat fitted curve, though single readings scatter.

Assay: Stat Signaling Pathway (AID 446);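 further: SIE-controlled beta-lactamase reporter measured as 460/530 nm FRET emission ratio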
Settings: ME-180 (cervical carcinoma) SIE beta-lactamase reporter, IL-6 stimulated, 5 h; at 38 µM (top of the series) unless noted
Outline: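 Compound effects on IL-6-induced STAT reporter activity were measured in ME-180 cells. After overnight culture, cells were co-treated with 40 pM IL-6 for 5 hrs before beta-lactamase substrate loading at room temperature.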
On the % scale 0 is the no-effect control and ±100 the full control effect.

| SMILES | activity, negative = inhibition |
| --- | --- |
| NC1(C(=O)O)CCCCC1 | 9.73% |
| C[N+](C)(C)CC=O | 17.9% |
| CC(=O)C(C)=O | 31.9% |
| CN(C)CCC(c1ccc(Br)cc1)c1ccccn1 (stereo not given) | 1.22% [at 17.2 µM] |
| N[C@@H](Cc1ccc(O)c(I)c1)C(=O)O | 5.15% [at 17.2 µM] |
| CCCOC(=O)c1c(-c2ccccc2)nc(CC)c(C(=O)SCC)c1CCC | -19.4% |
| CCCn1c(=O)c2[nH]c(-c3ccc(S(=O)(=O)O)cc3)nc2n(CCC)c1=O | 42.3% |
| CC(C)NCC(O)COc1ccc(CC(N)=O)cc1 (stereo not given) | 14% [at 17.2 µM] |
| O=C(O)C1CCNCC1 | -8.76% |
| N=C(N)c1ccccc1 | 8.11% |
| NCCS(=O)O | -6.03% |
| N=C(N)c1ccc(OCCCCCOc2ccc(C(=N)N)cc2)cc1 (tested in a mixture with another compound) | -3.59% |
| N[C@@H](Cc1c[nH]c2ccccc12)C(=O)O | -9.87% |
| CC1CNCCN1S(=O)(=O)c1cccc2cnccc12 (stereo not given) | -1.62% [at 17.2 µM] |
| Cc1ccc2c(c1)C(N1CCN(C)CC1)=Nc1cccnc1N2 | 0.822% |
| NCCCCN=C(N)N | -20.8% |
| c1ccc(CN2CCC3(CCCc4ccccc43)CC2)cc1 | -10.2% |
| COc1ccccc1N1CCN(CCCCN2C(=O)c3ccccc3C2=O)CC1 | 19% |
| O=C(O)/C=C/c1ccc(O)c(O)c1 | -8.31% [at 17.2 µM] |
| O=C(O)C1=CCCN(CCON=C(c2ccccc2)c2ccccc2)C1 | -1.1% |
